# Shown are actives, neighbours in structure and some others; about 32% of the full set was active somewhere.
# PostGolgi yeast – growth inhibition of a yeast mutant, post-Golgi transport screen. 0.9% of 98,000 active. post-Golgi transport phenotypic cell assay. inhibition, % at 10 µM;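 further: yeast cells grown in 1536-well plates; yeast grown about 18 h at 30C before absorbance read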
# CYP2C19 inh – human CYP2C19 inhibition; P33261; CYP2C19 Supersomes, luciferin-H EGE luminescence, 30 min; inhibition, % at 5 µM; 21% of 96,000 active; AID 778;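 active means CYP2C19 inhibition above a set limit at 5 µM in the primary screen, cut at about 50% in these data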
# Target sequence (P33261 whole entry, looked up): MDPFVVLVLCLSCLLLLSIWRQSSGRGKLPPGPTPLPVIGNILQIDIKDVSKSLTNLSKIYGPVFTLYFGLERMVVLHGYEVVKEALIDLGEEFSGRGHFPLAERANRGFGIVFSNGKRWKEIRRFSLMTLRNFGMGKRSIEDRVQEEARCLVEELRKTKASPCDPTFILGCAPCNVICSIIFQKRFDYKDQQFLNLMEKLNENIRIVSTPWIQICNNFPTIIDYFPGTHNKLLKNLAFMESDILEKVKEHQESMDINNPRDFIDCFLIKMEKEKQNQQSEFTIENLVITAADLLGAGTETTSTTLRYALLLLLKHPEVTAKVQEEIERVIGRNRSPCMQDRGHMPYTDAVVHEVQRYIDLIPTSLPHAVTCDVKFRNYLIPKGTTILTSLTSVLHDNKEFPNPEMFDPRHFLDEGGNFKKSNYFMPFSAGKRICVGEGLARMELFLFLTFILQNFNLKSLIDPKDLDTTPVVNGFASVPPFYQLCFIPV
# PostGolgi ctrl – inhibits growth of the yeast control strain. AID 738. efflux-deficient yeast background strain, growth absorbance A615, 16 h. inhibition, % at 10 µM. 5% of 98,000 active
# CYP2C9 activ – increases human cytochrome P450 2C9 activity | 1.4% of 96,000 active | P11712 | activation factor at 5 µM | recombinant CYP2C9, luciferin-H conversion, luminescence; stronger effect = higher value; factor 1 = untreated enzyme, 0 = blocked | AID 1024;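 active means activation factor of 2 or more for CYP2C9 at a 5 µM dose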
# CYP2C9 inhib – blocks human cytochrome P450 2C9; 20% of 96,000 active; inhibition, % at 5 µM; AID 777; CYP2C9 Supersomes, luciferin-H conversion, luminescence; P11712;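 active means blocking of liver enzyme CYP2C9 beyond about 50% at 5 µM, limit read from the data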
# CYP2C19 activ – activators of human cytochrome P450 2C19. recombinant CYP2C19, luciferin-H EGE luminescence; stronger effect = higher value; 0 = fully inhibited enzyme, 1 = untreated enzyme. activation factor at 5 µM. 96,000 tested, under 10 active. AID 1025;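 active means activation factor of at least 2 at 5 µM in the primary screen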
# A number is an active result; – = inactive; · = not tested or not shown. Unless noted, no stated cut-off is given here; in the data, active means inhibition above about 30%; inactive means the rest.
SMILES,PostGolgi yeast,CYP2C19 inh,PostGolgi ctrl,CYP2C9 activ,CYP2C9 inhib,CYP2C19 activ
Cc1cccc(NC(=O)CSc2nnc([C@@H](N)Cc3ccccc3)o2)c1C,–,70,–,–,–,–
COc1ccc(CNC(=O)C(OC(C)=O)c2ccccn2)cc1 (stereo not given),–,–,–,–,–,–
CC1CN(C2CCN(S(=O)(=O)c3ccc(F)cc3)CC2)CC(C)O1 (stereo not given),47.8,–,30.3,–,–,–
COCCn1c(C23CC4CC(CC(C4)C2)C3)n[nH]c1=S,–,–,32,–,–,–
COC(=O)c1ccccc1NC(=O)c1nc2nc(C)cc(C(F)F)n2n1,–,–,–,–,–,–
O=S(=O)(c1ccccc1)c1nc(-c2cccs2)oc1NCCCn1ccnc1,–,97.6,–,–,91.7,–
CC(=O)NC(CCS(C)(=O)=O)C(=O)Nc1cccc2ccccc12 (stereo not given),–,–,–,–,54,–
CCCC1=C(C(=O)OCC)C(c2ccc(N(C)C)cc2)n2ncnc2N1 (stereo not given),–,–,–,–,–,–
CCN(CC)c1nc2cc(OC)ccc2cc1C#N,39,–,–,–,–,–
CC1CCCN(C(=S)NCCc2ccccc2)C1 (stereo not given),–,–,31.7,–,–,–
CCCn1c(=O)c2ccccc2n2c(SCC(=O)NCc3cccs3)nnc12,–,–,40,–,–,–
Cc1ccc(NC(=O)c2sc3ccccc3c2Cl)nc1,–,–,31,–,–,–
O=C(O)CC(=O)NC12CC3CC(CC(C3)C1)C2,–,–,–,–,–,–
Cc1ccc(S(=O)(=O)NC2=C(N3CCN(c4ccccc4F)CC3)C(=O)c3ccccc3C2=O)cc1,–,–,–,–,60.6,–
Nc1nncn1C(=O)c1cc(Br)ccc1Cl,–,–,–,–,–,–
COc1cccc(N(C(=O)Cn2nnc3ccccc32)C(C(=O)NCc2ccco2)c2cccnc2)c1 (stereo not given),–,79,–,–,–,–
O=C(Nc1nc(-c2ccccc2)cs1)c1cccc([N+](=O)[O-])c1,–,–,–,–,–,–
O=C(c1ccccc1)c1ccc(N2CCCC2)cc1,–,–,–,–,–,–
CCCNC(=O)NS(=O)(=O)c1cnccc1Sc1ccc(Cl)c(Cl)c1,–,–,–,–,–,–
N#Cc1cnc2sc3ccccc3n2c1=N,–,–,–,–,89,–
CCOC(=O)Cc1csc(NC(=O)COc2ccccc2)n1,–,–,–,–,55,–
Cc1ccccc1NS(=O)(=O)c1cc(C(=O)NCc2ccco2)ccc1C,–,–,–,–,68.7,–
CCOC(=O)CSc1nc2ccccc2c(=O)n1CC,–,–,–,–,–,–
Cc1onc(-c2ccccc2Cl)c1C(=O)Nc1ccc(S(=O)(=O)N2CCCC2)cc1,–,–,–,–,74.9,–
Cc1ccccc1NC(=S)NC(=O)CCc1ccccc1,–,–,–,–,–,–
SMILES,PostGolgi yeast,CYP2C19 inh,PostGolgi ctrl,CYP2C9 activ,CYP2C9 inhib,CYP2C19 activ
CCCCCC(=O)N/N=C/c1ccc([N+](=O)[O-])o1,–,·,–,·,·,·
C=C(C)Cn1c(CCNC(=O)C(C)C)nc2ccccc21,–,–,41,–,–,–
N/C(COc1ccc(Cl)cc1Cl)=N\NS(=O)(=O)c1ccccc1,–,–,–,–,–,–
CCCCSc1nnc([C@H](CC(C)C)NC(=O)OC(C)(C)C)o1,–,62,–,–,56,–
Cc1cc(C)nc(N2CCC(C(=O)Nc3nnc(C)s3)CC2)n1,–,–,–,–,–,–
COc1ccc(N2CCN(C(=O)CCCn3c(=S)[nH]c4cc5c(cc4c3=O)OCO5)CC2)cc1,–,–,–,–,74,–
CC1CC2=C(NC(=S)NC2c2ccc(F)cc2)/C(=C/c2ccc(F)cc2)C1 (stereo not given),–,–,39,–,–,–
COCCn1c(Cc2ccccc2)nnc1SCC(=O)NC(C)(C)C,–,–,–,–,–,–
Cc1ccc2nc(-c3ccc(NC(=O)c4ccco4)cc3)[nH]c2c1,–,–,–,–,–,–
CCC(C)(C(=O)NC1CCCCC1)N(C(=O)C1CCC(=O)N1)c1ccccc1 (stereo not given),–,–,–,–,–,–
CCOc1cc(C(=O)OCC(=O)NCc2ccco2)cc(OCC)c1OCC,–,58,–,–,57,–
Cc1ccccc1OCC(=O)N/N=C/c1ccc(Sc2nc3ccccc3s2)o1,–,74,–,–,83,–
CCOC(=O)CC1=C(C#N)C(c2cccnc2)C(C(=O)OCC)=C(N)O1 (stereo not given),–,73,–,–,75,–
O=S1(=O)C=CC(Nc2cccc(Cl)c2)C1 (stereo not given),–,–,–,–,71,–
CSCCC(NS(=O)(=O)c1ccc(Cl)cc1)C(=O)OCC(=O)N1CCOCC1 (stereo not given),–,·,–,·,·,·
CCOC(=O)N1CCN(C(=O)c2cc3c(s2)-c2ccccc2OC3)CC1,–,–,–,–,54,–
CC(=O)Nn1cnc2c(c1=O)C1(CCCC1)Cc1ccccc1-2,–,88,–,–,62,–
O=C(Nc1ccc(N2CCOCC2)cc1)c1cccc(S(=O)(=O)N2CCC(Cc3ccccc3)CC2)c1,–,–,–,–,63.5,–
CC(=O)NC(CCS(C)(=O)=O)C(=O)Nc1ccc(C)c(F)c1 (stereo not given),–,–,–,–,–,–
Cc1cccc(Nc2nc3c(c(=O)n(C)c(=O)n3C)n2CC(O)CO)c1 (stereo not given),–,·,–,·,·,·
COc1ccc(NC(=O)CSC2CCCCC2)cc1,–,97.5,–,–,50.8,–
Cc1ccc(-n2nc(C)c3c2OC(N)=C(C#N)C3c2ccccc2F)cc1 (stereo not given),–,–,–,–,–,–
COc1ccc(C2C(C(=O)Nc3cccc(C)n3)c3ccccc3C(=O)N2C)cc1OC (stereo not given),–,–,–,–,–,–
COc1ccc(OCCC(=O)NCc2ccccc2)cc1,–,50.7,–,–,–,–
Brc1ccc2cccnc2c1,–,–,–,–,–,–
SMILES,PostGolgi yeast,CYP2C19 inh,PostGolgi ctrl,CYP2C9 activ,CYP2C9 inhib,CYP2C19 activ
CCOC(=O)c1sc(C)c(C(=O)NC2CCCCC2)c1N,–,–,–,2.3,–,–
O=C(ONc1ccc(N=NC(=O)c2ccccc2O)cc1)c1ccccc1,–,84.3,–,–,71.0,–
O=C(O)CCCC(=O)N1CCc2cc(S(=O)(=O)N3CCc4ccccc43)ccc21,–,–,–,–,–,–
COc1cccc(OCC(=O)N(Cc2nc(-c3ccc(Cl)cc3)no2)C(C)C)c1,–,88.4,53.7,–,86.8,–
CN1CCN(C(=O)CSc2nc(-c3cccs3)ccc2C#N)CC1,–,–,–,–,–,–
COC(=O)c1c(NC(=O)CSc2nnnn2-c2ccccc2)sc2c1CCC(C(C)(C)C)C2 (stereo not given),–,–,–,–,–,–
